# Data reported in the supplement of paper PMC6555819.
# System: RARb homodimer (NR concentration 270 nM)
# Experiment: PBM binding z-score (relative to random genomic background probes); higher = stronger binding; sequences stand for … in GC…GCGATTGACAGCGTAGAATGAAGG
# Summary of the method: (§1)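 The probes on custom Agilent 4×180K protein-binding microarrays were double-stranded, with 34-nt variable regions bearing direct-repeat seeds, single-nucleotide variants, half-site ablations and random human genomic background sequences. Incubation lasted 1 h with ligand-free nuclear receptor dimers in PBS pH 7.4, 2% milk, 0.02% Triton X-100, 1 mM DTT, 0.2 mg/mL BSA and 0.4 mg/ml salmon testes DNA. Antibodies against each partner (one per run) detected bound dimers, and fluorescence scans were regression-normalized. Binding z-scores take the random background probes as reference.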
row,Sequence,PBM binding z-score
1,TCTTGTAGATCAATAGAGGTCAAGAAAGTGCGCT,4.21
2,CCTTACGGGTCACTCCAGGTTATAACATCGGAGT,3
3,TCTTGTAGATCAAAAGTTAAGAAAGCCGAAGCCT,-0.728
4,TAGCCTAGGTCATGCGGGCCAGTATGGTGTCGGC,2.86
5,CGTCCAAGGTCAATGCTAGGTGAGTGAAAGCATT,3.95
6,TAGCCTGGGTCATTGGGCCAGTATAGTACGCATC,2.47
7,TCTTGTAGATCAACAGAAGGTTAAGAAAGATCGA,0.688
8,CGAACTAGGTCATCCAGGAAAGTGAATACATTGA,2.85
9,ATCTCTAGGTAACTAAGTTCAGTGAATGCCGAAC,1.92
10,CCTGCTAGGTGAATGGTCAGCTAAAGCAGCTCGC,0.445
11,TCATATAGGTAAATGCTAGGTGGAAGTCCGATCT,-0.19
12,ACTAACAGGCCAAGTTTGGGTCACTCAAACAAAG,2.55
13,GCTAGTTGGTCAGTATAAGGTCACACACCGGTCG,4.41
14,CGAACTAGGTAAGAACAGGACAGTGAAGGATGAT,-0.183
15,CCGAGCAGGTTATGGGGCATTCAGGCAACGGTGA,1.03
16,CCTACTGAGCCAAGGTCATTGATCAGTCAAAGCA,3.43
17,TCTACTAGGTCAACGATGGTCAGCTAATCTGCTA,3.59
18,CCTTACGGGTCACGCCAGGTTATAGCATCGGAGT,3.89
19,ACAGACAGGTGATGAAGGCAACTCAGGCTATCAT,-0.412
20,CCTAGTTGGTCAAGGGCACACACGCTATAGGTAC,1.78

row,Sequence,PBM binding z-score
1,ACTAGCAGGCCAAATTTGGGTCACTCAAACAAAG,2.36
2,CGTCCAAGGTCAATACTAGGTCAGTGAAAGCATT,5.1
3,ATACCAAGGTGATCGTGAGGTCGTGGATACTAAC,1.77
4,TCATATAGGTAAACAGCTGAAAGTCCGTAAGTTA,0.0749
5,TCCGCTAGGTCAACGATGGTCAGCTAATCTGCTA,3.45
6,ATCGCTAGGTAAAGATAGTTCAGTGAATGCAAAT,0.559
7,CCTCGGAGGACAACAGGAGGTCAGAGCTGCCAGA,3.64
8,CGTCCAAGGTCATAGGAGGTAAGTGAAGACAGAT,3.21
9,TCGAGAAGGTTACCAATGGGGCATTCAGCTTTCT,1.48
10,CCTTACGGGTCACTGACGGGTTATAGCATTTGGA,3.38
11,CAAACTAGGTCAATGGTCAAAGTCGAGCCAACCA,3.34
12,GCTAGTTGGTAAGTAAAAGGTCACACACCGGTCG,5.2
13,TAGCCTAGTTCATGGGCCAGTATACCACGCGAAC,1.05
14,GCAGACAGGTGAAAAGCAGGTAACTCAGGGTGGC,0.095
15,CGAACTAGGTTATCCAGGACAGTGAATACATTGA,0.559
16,ATCTCTAGGTAACAAGTTCAGAGAAAGAGAGGAC,1.98
17,GCTTACGGGTCAAAGGTTATAGCGTGAATAGAAT,3.29
18,ATACCAAGGTGATCGTGATGTCGTTGATACTAAC,0.279
19,CCTAGCAGGACAGGGTCACTCAAGCATTTCGCTT,2.77
20,TTAATGAGGTTATAAGATCAGGGAACGTTGCAAA,0.668

# System: RARg:RXRa (NR concentration 270 nM, RXRa partner concentration 90 nM)
# Experiment: as above
# Summary of the method: as §1
row,Sequence,PBM binding z-score
1,TCTTGTAGATCAATAGAGGTCAAGAAAGTGCGCT,3.92
2,CCTTACGGGTCACTCCAGGTTATAACATCGGAGT,4.24
3,TCTTGTAGATCAAAAGTTAAGAAAGCCGAAGCCT,0.0681
4,TAGCCTAGGTCATGCGGGCCAGTATGGTGTCGGC,4.2
5,CGTCCAAGGTCAATGCTAGGTGAGTGAAAGCATT,5.76
6,TAGCCTGGGTCATTGGGCCAGTATAGTACGCATC,3.67
7,TCTTGTAGATCAACAGAAGGTTAAGAAAGATCGA,0.942
8,CGAACTAGGTCATCCAGGAAAGTGAATACATTGA,4.03
9,ATCTCTAGGTAACTAAGTTCAGTGAATGCCGAAC,1.03
10,CCTGCTAGGTGAATGGTCAGCTAAAGCAGCTCGC,0.0358
11,TCATATAGGTAAATGCTAGGTGGAAGTCCGATCT,0.303
12,ACTAACAGGCCAAGTTTGGGTCACTCAAACAAAG,2.88
13,GCTAGTTGGTCAGTATAAGGTCACACACCGGTCG,4.28
14,CGAACTAGGTAAGAACAGGACAGTGAAGGATGAT,0.0419
15,CCGAGCAGGTTATGGGGCATTCAGGCAACGGTGA,0.387
16,CCTACTGAGCCAAGGTCATTGATCAGTCAAAGCA,3.7
17,TCTACTAGGTCAACGATGGTCAGCTAATCTGCTA,4.28
18,CCTTACGGGTCACGCCAGGTTATAGCATCGGAGT,5.65
19,ACAGACAGGTGATGAAGGCAACTCAGGCTATCAT,0.106
20,CCTAGTTGGTCAAGGGCACACACGCTATAGGTAC,1.41

row,Sequence,PBM binding z-score
1,ACTAGCAGGCCAAATTTGGGTCACTCAAACAAAG,2.39
2,CGTCCAAGGTCAATACTAGGTCAGTGAAAGCATT,6.92
3,ATACCAAGGTGATCGTGAGGTCGTGGATACTAAC,2.71
4,TCATATAGGTAAACAGCTGAAAGTCCGTAAGTTA,0.25
5,TCCGCTAGGTCAACGATGGTCAGCTAATCTGCTA,3.93
6,ATCGCTAGGTAAAGATAGTTCAGTGAATGCAAAT,0.136
7,CCTCGGAGGACAACAGGAGGTCAGAGCTGCCAGA,3.37
8,CGTCCAAGGTCATAGGAGGTAAGTGAAGACAGAT,5.58
9,TCGAGAAGGTTACCAATGGGGCATTCAGCTTTCT,3.02
10,CCTTACGGGTCACTGACGGGTTATAGCATTTGGA,5.58
11,CAAACTAGGTCAATGGTCAAAGTCGAGCCAACCA,3.81
12,GCTAGTTGGTAAGTAAAAGGTCACACACCGGTCG,4.96
13,TAGCCTAGTTCATGGGCCAGTATACCACGCGAAC,0.816
14,GCAGACAGGTGAAAAGCAGGTAACTCAGGGTGGC,0.178
15,CGAACTAGGTTATCCAGGACAGTGAATACATTGA,0.544
16,ATCTCTAGGTAACAAGTTCAGAGAAAGAGAGGAC,1.45
17,GCTTACGGGTCAAAGGTTATAGCGTGAATAGAAT,6.87
18,ATACCAAGGTGATCGTGATGTCGTTGATACTAAC,0.25
19,CCTAGCAGGACAGGGTCACTCAAGCATTTCGCTT,3.14
20,TTAATGAGGTTATAAGATCAGGGAACGTTGCAAA,1.59
